Consider 111 molecules from PubChem BioAssay AID1030 (National Center for Advancing Translational Sciences (NCATS), 2008).

Screen size: about 220,000 compounds; about 16,000 (7.3%) were called active. Where a call stands in place of a potency, no number is given. Not shown: some 25% with an inconclusive outcome. This is one part of a sample in which actives are shown more often than they occur. A number with no mark means an inactive call. The call rests on the fitted dose curve; in most records, active means well fitted inhibition curve with a large enough effect (not every such curve was filed as active); inconclusive means small, poorly fitted or top-dose-only effect, or another doubt; inactive means no such curve, though single readings can be large or run the other way.
Potency means the concentration at half of the fitted maximal effect.

The target of the assay is Aldehyde dehydrogenase 1A1 (Homo sapiens) (UniProt P00352). Put plainly: qHTS Assay for Inhibitors of Aldehyde Dehydrogenase 1 (ALDH1A1). The following applies: Purified ALDH1A1, NADH fluorescence, propionaldehyde substrate; series mostly up to 75.3 µM.
Chain of Aldehyde dehydrogenase 1A1 (Homo sapiens) (P00352 whole entry, looked up): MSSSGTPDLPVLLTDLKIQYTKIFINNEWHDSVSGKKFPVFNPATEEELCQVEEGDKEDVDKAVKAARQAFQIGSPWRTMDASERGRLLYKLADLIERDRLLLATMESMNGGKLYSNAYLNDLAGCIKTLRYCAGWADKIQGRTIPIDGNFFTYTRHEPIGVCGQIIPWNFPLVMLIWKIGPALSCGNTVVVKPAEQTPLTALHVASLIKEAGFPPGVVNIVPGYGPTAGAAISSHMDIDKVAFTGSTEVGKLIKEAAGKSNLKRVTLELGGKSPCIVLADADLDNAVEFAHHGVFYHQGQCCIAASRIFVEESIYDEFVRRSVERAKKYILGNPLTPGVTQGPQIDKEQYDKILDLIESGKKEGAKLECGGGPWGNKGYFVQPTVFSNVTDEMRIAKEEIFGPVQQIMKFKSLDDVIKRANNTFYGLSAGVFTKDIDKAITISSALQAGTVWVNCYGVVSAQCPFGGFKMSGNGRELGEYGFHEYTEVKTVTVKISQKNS
Turning to `O=C1Nc2cc(Cl)c(Cl)cc2N(O)N1c1ccccc1Cl`, the Potency result was “inactive”.
Turning to `O=C(Cn1cc(C(F)(F)F)ccc1=O)N/N=C/c1ccc(Cl)cc1Cl`, the Potency entry is “inactive”.
The same measure, in the same setting: to `O=C(CCS(=O)(=O)Cc1ccccc1)Nc1ccc2c(c1)OCCO2` belongs “inactive”; to `C=CCN1C2CCCC1CC(NC(=S)Nc1cccc(OC)c1)C2` (stereo unspecified), “inactive”.
The same measure, in the same setting: next, `COC(=O)C1(C(C)=O)CC2=CC[C@H]3C(=O)N(c4ccccc4)C(=O)[C@H]3[C@@H]2Cc2ccccc2[C@@H]1C[N+](=O)[O-]` (stereo partly specified): “inactive”; `CCOC(=O)C1(CCOC)CCN(Cc2ccc(C(=O)OC)cc2)CC1`: “inactive”.
On to `Cc1nnc(SCC(=O)N2CCc3ccccc3C2)s1`, for which the Potency entry is “inactive”.
Regarding `CCOC(=O)c1c(NC(=S)NC(=O)c2ccco2)sc2c1CCCC2`, the Potency result is “inactive”.
Still for that read-out and setting: next, `COc1ccc(S(=O)(=O)N2CCC(C(=O)OCC(=O)c3ccccc3)CC2)cc1[N+](=O)[O-]`: “inactive”; `O=C(O)c1n[nH]nc1-c1ccccc1`: “inactive”; `CCn1c(CSc2nc(C)cc(C)n2)nnc1SCC(N)=O`: “inactive”.
Consider `CCOc1ccc(N2C(=O)/C(=C/c3ccc(C)o3)N(C)C2=S)cc1`, for which the Potency was 7.94 µM (active).
Same read-out and setting: next, `COC(=O)c1ccccc1NC(=O)CSc1nnnn1C`: “inactive”; `Cc1ccc(-c2csc(NNC(=O)c3ccccc3)n2)cc1`: “inactive”.
On to `N#Cc1c(N)nc2c(c1N)CC(C(F)(F)F)O2` (stereo unspecified), for which the Potency entry was “inactive”.
Consider `Cc1cccc(-n2c(C)cc(/C=N/NC(N)=S)c2C)c1`, for which the Potency is 3.16 µM (active).
Regarding `COC(=O)c1cccc(-n2[nH]nnc2=S)c1`, the Potency was 2.82 µM (active).
The same measure, in the same setting: next, `COc1ccc2c(c1)O[C@@H](c1ccc3c(c1)OCO3)[C@H](OC(=O)NCc1ccco1)C2=O`: “inactive”; `c1cncc(-c2nc(N3CCNCC3)c3ccccc3n2)c1`: “inactive”; `OC1CSc2nc3ccccc3n2C1` (stereo unspecified): “inactive”.
On the same count and under the same terms, to `CC(C)C(=O)Nc1cccc(NC(=S)NC(=O)C(c2ccccc2)c2ccccc2)c1` belongs 25.1 µM (active); to `COc1ccc(Cl)cc1N(CC(=O)N/N=C/c1ccc(OCC(N)=O)cc1)S(C)(=O)=O`, “inactive”.
With `COc1ccc(N2CCN(C(=O)CSc3ncnc4c3cnn4-c3ccc(OC)cc3)CC2)cc1`, the Potency result is “inactive”.
`NC(=O)COC(=O)c1sc2cc(F)ccc2c1Cl`: the Potency result is “inactive”.
On to `CC1=C(C)CC(C(=O)NC(C)CCc2ccccc2)C(C(=O)O)C1` (stereo unspecified), for which the Potency entry was “inactive”.
In the case of `CCOC(=O)C(=O)C1C(=O)Nc2ccccc21` (stereo unspecified), the Potency was 14.1 µM (active).
On the same count and under the same terms, next, `C/C=N/NC(=O)CCCC(=O)N/N=C/C`: “inactive”; `CCCn1nc(Oc2nc(NC(C)C)nc(N(C)C)n2)ccc1=O`: “inactive”.
For the molecule `O=C(COC(=O)Cn1cnc2ccccc2c1=O)NCc1ccccc1Cl`, the Potency entry was “inactive”.
The same measure, in the same setting: to `COc1ccccc1CSc1ncc(-c2ccc([N+](=O)[O-])cc2)[nH]1` belongs 28.2 µM (active).
Still for that read-out and setting: to `Cc1ncn(C23CC4CC(CC(O)(C4)C2)C3)n1` belongs “inactive”; to `Cc1ccnc(SCC(N)=O)n1`, “inactive”; to `Cc1ccccc1/[N+]([O-])=C/c1ccncc1`, 3.98 µM (active).
Same read-out and setting: next, `Cc1cc(C)n(-c2ccc3nncn3n2)n1`: “inactive”; `COc1ccc(NC(=S)NCCN2CCC(C)CC2)cc1`: “inactive”; `CC1(C)CC(=O)C2=C(C1)Nc1cc(C(=O)c3ccccc3)ccc1NC2c1ccccn1` (stereo unspecified): “inactive”.
On to `CCOC(=O)c1ccc(CS(=O)c2ccc(Cl)cc2)o1` (stereo unspecified), for which the Potency was 2.82 µM (active).
Still for that read-out and setting: next, `CSc1ccc(CNCCN2CCOCC2)cc1`: “inactive”; `CCOc1c(OC)cc(C2C(C#N)=C(N)Oc3n[nH]c(-c4ccncc4)c32)cc1OC` (stereo unspecified): “inactive”; `O=C(CN1CCCCCC1)NCCN1C(=O)S/C(=C\c2ccccc2Cl)C1=O`: “inactive”.
Consider `CCOCCCN(C(=O)Cn1nnc(-c2ccc(OC)c(OC)c2)n1)C(CC)C(=O)NC1CCCC1` (stereo unspecified), for which the Potency entry is “inactive”.
The same measure, in the same setting: next, `O=C(c1ccc(Cl)cc1)c1ccc(OCC(O)CN2CCCCC2)cc1` (stereo unspecified): “inactive”; `CCc1nnc(NC(=O)CCCSc2nc3ccccc3[nH]2)s1`: “inactive”.
Consider `COC(=O)C1=C(C(=O)OC)[C@@H]2N(Cc3ccccc3)c3ccccc3[C@@]23C[C@@H](C(=O)OC)N(S(=O)(=O)c2ccc(C(F)(F)F)cc2)C3=N1`, for which the activity, negative = inhibition is 3.2% [at 13.5 µM].
As for `C=C(C)C(=O)c1ccc(F)cc1`, the Potency result was “inactive”.
Still for that read-out and setting: to `Cc1cc(C)cc(NC(=O)N(C)Cc2ccccc2)c1` belongs “inactive”; to `O=c1[nH]oc(O)c1-c1ncc(C(F)(F)F)cc1Cl`, “inactive”.
As for `Cc1ccc(OCC(=O)NNC(=S)NCc2ccccc2)cc1`, the Potency result is “inactive”.
`O=c1[nH]c(N2CCN(Cc3ccc4c(c3)OCO4)CC2)nc2c1CCCC2`: the Potency entry is “inactive”.
Regarding `COC(=O)c1sc(C(F)(F)F)c(-c2ccccc2)c1S(=O)(=O)N(C)C`, the Potency result is “inactive”.
As for `C#CCOCCOCCOCCNc1nc(N2CCN(C(=O)[C@H](Cc3ccc(O)cc3)n3cc(C(N)CC(C)C)nn3)CC2)nc(N2CCN(C(=O)[C@H](CCC(=O)O)n3cc(C(N)[C@H](C)CC)nn3)CC2)n1` (stereo partly specified), the Potency result was “inactive”.
Still for that read-out and setting: to `CCn1c(=S)[nH]c2sc3c(c2c1=O)CCCCC3` belongs 22.4 µM (active); to `CCOC(=O)C1=C(CC)Nc2ccccc2N=C1N`, “inactive”.
Still for that read-out and setting: next, `CC(=O)N/N=C/c1cc2c(cc1[N+](=O)[O-])OCO2`: “inactive”; `COc1cc(NC(=O)COc2ccccc2Cl)ccc1NC(=O)C(C)C`: “inactive”; `COc1cc(OC)cc(-c2nc(=S)n3ccsc3n2)c1`: “inactive”.
Consider `COc1ccccc1N1CCN(C(=O)c2ccc(Cl)c(S(=O)(=O)N3CCCC3)c2)CC1`, for which the Potency entry was “inactive”.
On the same count and under the same terms, to `Cn1c(=O)[nH]c(=O)c2c1nc(N1CCCCCC1)n2CC(=O)c1ccccc1` belongs “inactive”; to `Cc1nc(C)c(-c2csc(NCCc3ccccc3)n2)s1`, “inactive”; to `CCOC(=O)N1CCN(CC(=O)Nc2ccc(F)cc2)CC1`, “inactive”.
Take `O=C(NCc1ccccc1)C1=C[C@@H](C2CCCCC2)C[C@@H](OCc2ccc(CO)cc2)O1`: the Potency is 12.6 µM (active).
As to `CCN(CC)C(=O)Oc1ccc(Br)cc1C(=O)Nc1ccc(F)c(Cl)c1`, the Potency result is “inactive”.
With `N#CC1=C(N)Oc2n[nH]c(CSc3ccccc3)c2C12C(=O)Nc1ccccc12` (stereo unspecified), the Potency was 10 µM (active).
As to `COc1ccc(C(=O)Nc2c(Cl)cc(Cl)cc2C(=O)N2CCC(C)CC2)cc1`, the Potency result was “inactive”.
Turning to `O=C1/C(=C\c2ccsc2)NC(=S)N1c1ccccc1`, the Potency is 28.2 µM (active).
Consider `CCCN(CCC)S(=O)(=O)c1ccc(C(=O)NNC(=O)c2cc(OC)c(OC)c(OC)c2)cc1`, for which the Potency entry is “inactive”.
On the same count and under the same terms, next, `O=C(Nc1cccc(CCc2ccccn2)c1)c1ccc(Cl)cc1`: “inactive”; `CC1CCN(S(=O)(=O)c2ccc(S(=O)(=O)NCc3ccco3)cc2)CC1`: “inactive”; `O=C(CCN1C(=O)c2ccncc2C1=O)Nc1cc(F)ccc1F`: “inactive”.
For the molecule `Cc1ccc(Nc2c3c(nc4ccccc24)CCC3)cc1`, the Potency entry was “inactive”.
Same read-out and setting: to `CCCC(=O)Nc1cccc(NC(=S)NC(=O)C(C)Oc2ccc(Cl)cc2Cl)c1` (stereo unspecified) belongs 10 µM (active).
Consider `CCOC(=O)c1sc(-c2cccc([N+](=O)[O-])c2)cc1N`, for which the Potency entry was “inactive”.
On the same count and under the same terms, next, `COCCNC(=O)C(OC(=O)c1cccs1)c1ccc(F)cc1` (stereo unspecified): “inactive”; `COc1cc(CCC(=O)OCC(=O)Nc2cccc(S(N)(=O)=O)c2)cc(OC)c1OC`: “inactive”.
For `CSc1nc(-c2ccco2)nn1C(=O)CCc1ccccc1`, the Potency result is “inactive”.
With `CSCC(=O)N1CCCC(C(=O)c2cc(F)ccc2F)C1` (stereo unspecified), the Potency is 10 µM (active).
Take `COc1ccc(OCc2ccc(-c3nc4ccccc4c(=O)n3N)o2)cc1`: the Potency result was “inactive”.
`C/C(=C\C(=O)c1ccccc1)Nc1cccc(O)c1`: the Potency entry is “inactive”.
On the same count and under the same terms, next, `O=C(COC(=O)c1cc(S(=O)(=O)N2CCCCC2)ccc1Cl)NCc1ccco1`: “inactive”; `OCCC1CN(Cc2ccc3nsnc3c2)CCN1C1CCCC1` (stereo unspecified): “inactive”.
On the same count and under the same terms, to `Cc1ccc(S(=O)(=O)CCC(=O)OCc2ccccc2)cc1` belongs “inactive”; to `O=C1c2oc3ccc(Br)cc3c(=O)c2C(c2cccc(F)c2)N1CCO` (stereo unspecified), “inactive”.
Regarding `Cc1cccc(NC(=S)Nc2ccc3cn[nH]c3c2)c1`, the Potency is 10 µM (active).
Still for that read-out and setting: to `CCc1ccccc1N1CN(Cc2ccco2)CNC1=S` belongs “inactive”; to `Cc1cc(NC(=O)c2cccc(N3C(=O)CCC3=O)c2)no1`, 28.2 µM (active); to `CN(C)CC(C)(C)CNC(=O)c1cc(Br)cc(Br)c1O`, “inactive”.
Still for that read-out and setting: to `CCOC(=O)/C(=N\Nc1ccccc1Cl)N(C)C1CCS(=O)(=O)C1` (stereo unspecified) belongs “inactive”; to `CC(C)(C)N(Cc1ccccc1)C(=O)COC(=O)CCc1c[nH]c2ccccc12`, “inactive”; to `COc1ccc(N2CCN(Cc3nnc(-c4ccccc4)o3)CC2)cc1`, “inactive”.
Same read-out and setting: to `O=C(CN1CCOCC1)Nc1cc(Cl)ccc1Cl` belongs “inactive”.
For `CCN1C(=O)N[C@@H](c2ccccc2)C(C(=O)OC)=C1C`, the activity, negative = inhibition is 17.9% [at 13.5 µM].
For `O=C(/C=C/c1ccc(Cl)cc1)Nc1ccc(S(=O)(=O)Nc2ncccn2)cc1`, the Potency result is “inactive”.
Same read-out and setting: next, `Cc1cc(C)n(CC(=O)Nc2ccc([N+](=O)[O-])cc2)n1`: “inactive”; `Cn1c(=O)c2c(nc(N3CCCCCC3)n2CC(O)COc2ccc(Cl)cc2)n(C)c1=O` (stereo unspecified): 11.2 µM (active); `Cc1ccc(NC(=O)CN2CCCCC2)c2c1CC(C)(C)O2`: “inactive”.
With `O=C(NC(=S)Nc1ccc2oc(=O)ccc2c1)c1ccc(-c2cccc(Cl)c2Cl)o1`, the Potency is 11.2 µM (active).
As to `CC1CCCCN1C(=S)NCc1ccccc1` (stereo unspecified), the Potency result is “inactive”.
The same measure, in the same setting: next, `CCN(CC)P(=O)(/C(Cl)=C\Nc1c(C)n(C)n(-c2ccccc2)c1=O)N(CC)CC`: 17.8 µM (active); `Cc1ccc(S(=O)(=O)N2CCCC2C(=O)NCc2ccco2)cc1` (stereo unspecified): 28.2 µM (active).
On the same count and under the same terms, next, `Cn1c(=O)n(Cc2ccco2)c(=N)c2c3c(sc21)CCCC3`: “inactive”; `CCOC(=O)N1CCN(C(=O)c2cn(C)c3ccc(S(=O)(=O)N4CCCC4)cc3c2=O)CC1`: “inactive”; `Cc1cc2nc(C)n(CCCNC(=O)Nc3ccccc3)c2cc1C`: “inactive”.
`O=C1c2ccccc2C(=O)N1c1ccccc1S(=O)C(F)(F)F` (stereo unspecified): the Potency result was “inactive”.
Still for that read-out and setting: next, `O=C1N/C(=N\N=C\c2ccco2)SC1Cc1ccc(F)cc1` (stereo unspecified): “inactive”; `CN(/C(=N/S(=O)(=O)c1cccs1)c1ccccc1)c1ccc(O)cc1`: “inactive”.
On the same count and under the same terms, to `CC1Cc2ccccc2N1S(=O)(=O)c1c(N)n(C)c(=O)n(C)c1=O` (stereo unspecified) belongs “inactive”.
The same measure, in the same setting: next, `CN1CCN(CCCCOc2ccccc2-c2ccccc2)CC1`: 10 µM (active); `CN1C(=O)C(CC(=O)Nc2ccccc2)S/C1=N/c1nccs1` (stereo unspecified): “inactive”; `COc1ccc(/C(C)=N/Nc2cc(C(F)(F)F)ccc2Cl)c(OC)c1`: “inactive”.
As for `Cc1ccc(CNC(=O)CCCNC(=O)c2ccc(Cl)cc2)n1C`, the Potency was 28.2 µM (active).
For `C/C(=N\N)c1c(-c2ccccc2)c2cc(Br)ccc2[nH]c1=O`, the Potency entry was “inactive”.
